# Bioassay records: PubChem BioAssay, SRMLSC
# Compounds with a hit are over-represented: about 6.8% of the library has one in this group of screens.
# Autofluor 339 = intrinsic fluorescence of library compounds, ex339/em460 – biochemical, MLSMR library, data from DPM-DC assay, artefact control, profiling panel; compound autofluorescence, ex339/em460 nm, NADH buffer; active compounds read high; 1 = no-compound wells, NADH background; fluorescence fold increase at 10 µM; actives 5.5% (n = 65,000); AID 709;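 active = at 10 µM, mean starting fluorescence two-fold or more over control wells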;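 note: signal is the first read of a kinetic run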
# Abs 340nm = compound absorbs light at 340 nm | 65,000 tested, under 10 active | AID 708 | compound absorbance at 340 nm, fold over control | fold change at 10 µM;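 active = at 10 µM dose, initial 340 nm absorbance at least 2 fold that of control wells; inactive = change under 2 fold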;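 note: initial absorbance extrapolated from kinetic A340 decline of NADH oxidation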
# MK inhibit = S. pneumoniae mevalonate kinase inhibition; purified MK, PK/LDH-coupled NADH absorbance 340 nm; inhibition, % at 10 µM; AID 555; actives 0.48% (n = 65,000);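 active = ranked among the strongest by inhibition in the single 10 µM screen, a fixed top-ranked set picked for dose follow-up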
# NADH enzymes = blocks coupling enzymes of NAD/NADH assays | coupled PK/LDH NADH assays, four targets | IC50, µM (series often up to 10 µM), without a hit: at the top dose inhibition | actives 0.02% (n = 65,000) | AID 774;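 active = single-dose screening hits from any of four coupled enzyme assays that gave an IC50 when retested across doses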;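 note: the DPM-DC format reads NADH fluorescence rather than 340 nm absorbance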
# Spn PMK inh = inhibitors of Streptococcus pneumoniae phosphomevalonate kinase; purified PMK, PK/LDH-coupled NADH absorbance 340 nm; inhibition, % at 10 µM; actives 0.49% (n = 65,000);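 active = top-ranked compounds by inhibition in the single 10 µM screen, taking a fixed number of the strongest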;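 note: 0% = full reaction with DMSO carrier and 100% = background rate without enzyme reaction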
# Spn DPM-DC inh = blocks S. pneumoniae diphosphomevalonate decarboxylase; purified DPM-DC, PK/LDH coupled NADH fluorescence; AID 556; calls only at 10 µM; actives 0.49% (n = 65,000);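 active = the 320 compounds with the highest percent inhibition in the single-dose primary screen, excluding strongly autofluorescent ones, cut at about 32% in these data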;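 note: kinetic rate of NADH fluorescence loss reporting ADP formed by the decarboxylase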
# * hit, by the source's call; i = inactive; / = not tested or not shown; + = active, no number.
SMILES,Autofluor 339,Abs 340nm,MK inhibit,NADH enzymes,Spn PMK inh,Spn DPM-DC inh
c1ccc(-c2oc3ncnc(NCCCn4ccnc4)c3c2-c2ccccc2)cc1,3.7*,1.1,0,8%,16,/
CC(C)(C)n1nnnc1C(c1cccs1)N1CCCc2ccccc21 (configuration not stated),1,0.97,7,7%,12,i
CCN(CC)c1ccc(NC(=O)CSc2nnc(N)s2)cc1C,1.1,1,5,4%,8,i
C[C@@H](NC(=O)c1coc(=O)c(Br)c1)c1ccccc1,1.1,1.2,5,2%,1,i
CCOc1ccccc1NC(=O)CC1Nc2cc(C)c(C)cc2NC1=O (configuration not stated),1.6,1.1,0,2%,3,i
CC(=O)N(CC(C)(C)CC=C(C)C)c1ccccc1,1.1,1,1,0%,0,i
CCOc1ccccc1-c1nc(C(N)=O)c2[nH]c(=O)n(-c3cccc(C)c3)c2n1,2.5*,1.1,0,10%,10,i
O=c1c2cccc3c2c(nn1CN1CCOCC1)-c1ccccc1-3,2.4*,1.1,14,12%,7,i
COc1nc(-c2ccccc2)ccc1-c1noc(-c2cccs2)n1,2.2*,1.1,0,1%,4,i
CC1(C)CCCN(C(=O)c2coc(=O)c(Br)c2)C1,3.7*,1.1,5,6%,6,/
COc1ccc(-c2coc3c(CN4CCCCC4)c(O)c(CN4CCCCC4)c(O)c3c2=O)cc1,1,1,0,3%,26*,i
Nc1c(Br)cc(Br)c(N2CCCC2=O)c1Br,1.1,1,5,4%,7,i
O=C(c1cccn2c(=O)c3cc(Cl)ccc3nc12)N1CCN(Cc2ccc3c(c2)OCO3)CC1,4.9*,1.1,0,9%,17,/
CC(NC(=O)c1ccc2c(c1)OCO2)C1CCCO1 (configuration not stated),1.1,1,0,1%,4,i
O=C(Nc1cccc(F)c1)c1ccc2c(c1)OCO2,1.1,1,18,4%,8,i
COc1ccc2[nH]c(=O)c(CN(C(=O)C3CCCO3)c3cccc(C)c3)cc2c1 (configuration not stated),2.4*,1.1,8,10%,6,i
O=c1c(O)c(-c2cccs2)oc2ccccc12,3.7*,1.2,8,4%,0,/
Cc1nnc2sc(-c3ccc(-c4ccc(Cl)c(C(F)(F)F)c4)o3)nn12,3.7*,1.1,12,11%,10,/
c1ccc(N=P(c2nc3ccccc3o2)(N2CCOCC2)N2CCOCC2)cc1,1,0.96,4,4%,1,i
COC(=O)C1=C(C)NC2=C(C(=O)CC(C)(C)C2)C1c1cccc(C)n1 (configuration not stated),3.7*,1.1,0,0%,0,/
Cc1cc(C(=O)CSCc2nnc3n(CCC(C)C)c(=O)c4ccccc4n23)c(C)n1C,1.1,1,0,4%,15,i
COc1cc2c(cc1OC)-c1cc(OCCN3CCOCC3)nc(=O)n1CC2,3.9*,1.1,12,7%,1,/
CCOC(=O)C1=C(N)c2ccccc2CC1C(C)C (configuration not stated),1,1,1,1%,0,i
CCOc1ccc2cc(C#N)c(SCC(=O)N3CCOCC3)nc2c1,2.7*,1,11,3%,3,/
CC1(C)Cc2c(sc3nc(SCC(=O)O)[nH]c(=O)c23)CO1,1.2,1.1,13,6%,0,i
SMILES,Autofluor 339,Abs 340nm,MK inhibit,NADH enzymes,Spn PMK inh,Spn DPM-DC inh
CCN1CCN(CCCNC(=O)c2cc3cc4ccc(OC)cc4nc3o2)CC1,5.2*,1.1,2,7%,12,/
COc1ccccc1NC(=O)CC1Nc2ccccc2NC1=O (configuration not stated),1.4,1.1,11,10%,6,i
O=c1c(-c2ccc(F)cc2)coc2cc(O)ccc12,2.2*,1.1,9,5%,0,/
CSc1nc(NCc2ccco2)c2c3c(sc2n1)CN(C)CC3,1.8,1.1,10,7%,0,i
COC(=O)CSc1nc2nc(C)cc(C)n2n1,1,0.97,7,5%,2,i
CN1CCN(c2nc(-c3ccccc3)c3cc(Cl)ccc3n2)CC1,1.8,0.97,14,5%,1,i
COc1ccc(-c2nnc(SCC(=O)N3CCOCC3)o2)cc1,1.2,1,1,1%,3,i
Cc1cccn2c(=O)c3cc(C(=O)N4CCc5ccccc5C4)n(C)c3nc12,5*,1.1,5,8%,10,/
COCCCn1c(SCC(=O)NCc2ccco2)nc2sc3c(c2c1=O)CCC3,1.1,1.1,66*,22%,1,i
CN(C)CCNC(=O)c1c(O)c2c([nH]c1=O)CCCC2,1,1,4,6%,14,i
CCN(CC)S(=O)(=O)c1ccc(C(=O)OCC(=O)N2CCN(C(=O)c3ccco3)CC2)cc1,1.1,1,48*,16%,0,i
c1ccc2[nH]c(-c3ccnc4ccccc34)nc2c1,2.1*,1.1,8,11%,13,/
Cc1nn(-c2ccccc2)c(C)c1C(=O)OCC(=O)c1c(N)n(CC(C)C)c(=O)n(C)c1=O,1.1,0.99,0,2%,9,i
CC1=CCP(=O)(c2ccccc2)C1 (configuration not stated),1.1,1,2,7%,19,i
Nc1ccc2oc(CCc3ccccc3)nc2c1,1.2,0.97,7,9%,12,i
Cc1nn(Cc2ccccc2)c2c1C(c1ccncc1)C(C#N)=C(N)O2 (configuration not stated),1.1,0.98,8,4%,31*,i
Fc1ccc2nc3[nH]c4ccccc4c3nc2c1,1.7,1.1,3,6%,9,i
COC(=O)CSc1nc2sc3c(c2c(=O)n1C1CCCCC1)CCN(C)C3,2.5*,1.1,1,13%,3,/
COc1ccc(CCNC(=O)c2ccn[nH]2)cc1OC,1.1,1,0,2%,6,i
CC1(C)CC(=O)C(C(C2=C(O)CC(C)(C)CC2=O)c2cccnc2)C(=O)C1 (configuration not stated),1.1,1,7,7%,13,i
CC(C)c1nc2sc3c(SCC(=O)NCc4ccco4)ncnc3c2c2c1CCC2,1.1,1.1,11,4%,0,i
c1ccc(-c2oc3ncnc(NCCN4CCOCC4)c3c2-c2ccccc2)cc1,2*,1,2,5%,4,i
Cc1cc(N2CCN(c3ccccc3F)CC2)nc2cc(O)ccc12,3.1*,1.1,7,5%,7,i
Cc1ccc2nc3c(c(N)c2c1)CCN3c1ccccc1,3.7*,1.1,1,2%,3,/
COc1ccc2nc(CC(C)(C)CC(=O)O)c[n+]([O-])c2c1,2.9*,1,13,6%,7,/
O=C(Nc1c(C(=O)Nc2cccc(F)c2)oc2ccccc12)c1ccc2c(c1)OCO2,5*,1.1,0,3%,6,/
